Screens from PubChem.
The list is not random: actives were taken first. Their share in the collection is about 7.3%.
ELG1 genotox – induces genotoxicity in HEK293T cells with luciferase-tagged ELG1; HEK293T ELG1-luciferase reporter, luminescence, 16 h; Potency, µM (titrated, usually from 46 µM), for inactives: top-dose activity change, positive = activation, hits mostly activators; 1.3% of 330,000 active; further: % of control where 0% means no effect; nearly all actives have a fitted effect of over 60% in size
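Quantitative HTS format in 1536-well plates. HEK293T ELG1-luciferase reporter cells receive test compound and are incubated 16 hr at 37 °C, 5% CO2; ONE-Glo added, 30 min room temperature, then luminescence read.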
NPC1 prom act – activators of NPC1 promoter; Huh7 NPC1 promoter luciferase reporter, 24 h; Potency, µM (highest dose often 9.22 µM), without a hit: top-dose activation, most hits filed as activators; 2.4% of 320,000 active; AID 485313; further: % of control where 0% means no effect; nearly all actives have a fitted effect of over 60% in size
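In 1536-well qHTS, Huh7 cells harboring an NPC1 promoter–luciferase construct received compound for 24 h; activation was quantified by luminescence following luciferase reagent addition.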
FLuc counter – inhibits or activates purified firefly luciferase, miR-21 counter-screen; P08659; purified FLuc, Km substrates, luminescence inhibition; Potency, µM (doses to about 57.5 µM), without a hit: at the top dose activity change, negative = inhibition, hits mostly inhibitors; 6.9% of 360,000 active; AID 588342;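 further: plate controls were vehicle for no effect and reference inhibitor for full effect; nearly all actives have a fitted effect of over 55% in size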
Target sequence (P08659 whole entry, looked up): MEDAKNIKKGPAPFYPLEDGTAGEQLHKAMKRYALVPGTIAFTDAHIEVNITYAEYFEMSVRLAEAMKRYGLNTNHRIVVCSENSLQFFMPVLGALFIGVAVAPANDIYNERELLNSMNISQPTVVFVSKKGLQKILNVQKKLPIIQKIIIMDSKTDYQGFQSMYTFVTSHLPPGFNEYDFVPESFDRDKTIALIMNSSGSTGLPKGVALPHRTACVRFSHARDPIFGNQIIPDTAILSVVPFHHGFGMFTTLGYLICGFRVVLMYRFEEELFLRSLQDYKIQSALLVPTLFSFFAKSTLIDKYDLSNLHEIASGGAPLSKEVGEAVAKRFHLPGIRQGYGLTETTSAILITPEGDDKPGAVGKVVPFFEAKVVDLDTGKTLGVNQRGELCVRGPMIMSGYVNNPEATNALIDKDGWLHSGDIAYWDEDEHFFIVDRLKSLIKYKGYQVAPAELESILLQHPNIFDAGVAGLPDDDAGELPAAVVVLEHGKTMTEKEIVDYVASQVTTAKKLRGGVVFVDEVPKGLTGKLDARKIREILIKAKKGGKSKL
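Biochemical qHTS of compounds, final roughly 60 µM downward over six points, against 10 nM purified firefly luciferase using Km concentrations of substrates (10 uM D-luciferin, 10 uM ATP) in Tris acetate pH 7.5 buffer; luminescence output.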
uPA generation – cell surface uPA generation inhibition. cell surface uPA generation assay, qHTS. Potency, µM (doses to about 38.3 µM), for inactives: at the highest dose activity change, negative = inhibition, hits mostly inhibitors. 0.31% of 330,000 active. AID 540303; active means well fitted inhibition curve with a large enough effect; inconclusive means small, poorly fitted or top-dose-only effect; inactive means no such curve, though single readings can be large or run the other way; tested in mouse RAW 264.7 cells; further: on the % scale 0 is the no-effect control and ±100 the full control effect; nearly all actives have a fitted effect of over 55% in size
Rab9 prom act – Rab9 promoter activation. Potency, µM (doses to about 9.22 µM), inactives show top-dose activation, negative = inhibition, most hits filed as activators. 2.8% of 320,000 active. Huh7 Rab9 promoter-luciferase reporter, luminescence, 24 h. AID 485297; further: % of control where 0% means no effect; nearly all actives have a fitted effect of over 60% in size
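Steps: seed 1500 Huh7 Rab9-luc cells per well, rest 2 h at 37 °C; add compound in DMSO; incubate 24 h; add luciferase reagent, 10 min ambient; read luminescence.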
SMN2 splice enh – increases expression of the SMN2 splice variant. HEK293 SMN2-luciferase splicing reporter, luminescence, 30-36 h. Potency, µM (titrated, usually from 46.1 µM), inactives show at the highest dose activity change, positive = activation, actives largely listed as activators. 2.8% of 210,000 active. AID 1458; further: % of control where 0% means no effect; nearly all actives have a fitted effect of over 55% in size
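HEK293 cells carry an SMN2 […]–luciferase reporter in which exon 7 inclusion puts luciferase in frame. Cells were plated 10-12 h before compound addition, then incubated 30-36 h at 37C. ONE-Glo luminescence was read; sodium butyrate at 4.5 mM final served as control.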
* = called active by the depositor; ? = inconclusive; / = no result given; [ ] = another dose, or the depositor's remark. Unless noted, the call rests on the fitted dose curve; in most records, active means well fitted curve in the direction sought with a large enough effect; inconclusive means small, poorly fitted or top-dose-only effect, or another doubt; inactive means no such curve, though single readings can be large; an effect the other way counts as inactive or inconclusive. Potency means the concentration at half of the fitted maximal effect.

SMILES	ELG1 genotox	NPC1 prom act	FLuc counter	uPA generation	Rab9 prom act	SMN2 splice enh
Clc1cccc(CNc2ncnc3c2nc2n3CCCC2)c1	/	/	-2%	/	/	/
COc1cccc(-n2c(C)cc(/C=C3/C(=N)N4C(=NC3=O)SN=C4S(C)(=O)=O)c2C)c1	5%	1%	5.4µM*	6%	1%	20%
COc1ccc(S(=O)(=O)N2CCC(Oc3ccc(-n4cnnn4)cc3)CC2)cc1OC	/	/	-6%	/	/	-20%
N#CC1=C(N)N(c2ccc(Cl)cc2)C2=C(C(=O)CCC2)C1c1cc(CN2CCOCC2)cs1 (centres undefined)	/	/	-5%	/	/	-3%
Cc1cc(=O)oc(C)c1C(=O)OCC(=O)c1ccccc1	2%	10%	?	1%	7%	-8%
O=C(N/N=C/c1ccc2c(c1)OCO2)c1cccs1	7.3µM*	1.3µM*	3.4µM*	-9%	1.3µM*	13µM*
Cc1ccc(NC(=O)c2cc3c(s2)CCCC3)cc1S(=O)(=O)Nc1ccccc1Cl	-8%	-7%	17µM*	-3%	-5%	-60%
COc1ccc(-c2ccc(-c3nnc(-c4ccncc4)o3)cc2)cc1	4%	20%	?	/	20%	-23%
Cc1nc2cc3ccccc3cc2c(=O)[nH]1	?	?	13µM*	/	?	?
O=C(Nc1ccccc1C(=O)N1CCOCC1)c1noc2c1CCCC2	0%	3%	0%	/	-3%	9%
Cc1ccc(CNC(=O)CSc2c(C(C)C)cnc3c2c(=O)n(C)c(=O)n3C)cc1	/	/	-3%	/	/	/
COc1ccc(OC)c(/C=C2\Oc3cc(OCC(=O)N4CCC(C(=O)O)CC4)ccc3C2=O)c1	0%	-4%	-19%	7%	-17%	/
Cc1ccc(-c2ccc(/C=N\NC(=O)c3cc4c(ccc5ccccc54)o3)o2)cc1[N+](=O)[O-]	7%	1%	-5%	7%	-1%	-17%
Cc1ccc(C(=O)N/N=C\c2cccnc2)s1	?	24%	6.7µM*	?	?	/
CC(/C=N/NC(=O)Cc1cccn1C)=C\c1ccccc1	15%	17%	11µM*	0%	28%	13%
Cn1cc(S(=O)(=O)c2ccccc2)c(=O)c2cc(F)c(N3CCN(c4ccccc4)CC3)cc21	/	/	-1%	/	/	/
COc1ccc(/C=C2/SC(=S)N(CCC(=O)O)C2=O)cc1	-4%	-8%	5.4µM*	-24%	-12%	-13%
Cn1ccsc1=NC(=O)c1ccc(=O)[nH]c1	2%	2%	-1%	0%	-3%	/
CCS(=O)(=O)N1Cc2ccccc2CC1C(=O)Nc1nc2ccccc2[nH]1 (centres undefined)	?	24%	15µM*	1%	20%	?
CCC(=O)Nc1cccc(NC(=O)c2ccc(Br)cc2)c1	7%	17%	-17%	0%	23%	?
CNC(=O)c1c(Cl)cnn1-c1ccc(C)cc1	?	2.2µM*	12µM*	-9%	3.2µM*	/
CCOC(=O)c1cccc(NC(=O)c2cnn(-c3ccccc3)c2-n2cccc2)c1	/	/	-11%	/	/	-40%
Cc1ccc(NC(=O)C2CCCN(S(=O)(=O)c3cccc4cccnc34)C2)c(C)c1 (centres undefined)	/	/	2%	/	/	-17%
CNC(=O)c1csc(-c2ccc(C)cc2)n1	?	?	17µM*	/	?	25%
CC(C)C(=O)Nc1cccc(-c2cn3ccsc3n2)c1	?	13%	15µM*	-2%	29%	23%
SMILES	ELG1 genotox	NPC1 prom act	FLuc counter	uPA generation	Rab9 prom act	SMN2 splice enh
COc1ccc(-c2csc(NC(=O)Cc3ccccc3)n2)cc1OC	1%[9.26 µM]	-3%	?	-4%	-2%	/
CCN(CC)C(=O)c1sc(NC(=O)c2ccc(Br)o2)c(C(=O)OC)c1C	-2%	0%	-13%	-1%	-8%	-17%
C/C(=N\Nc1nc2ccccc2[nH]1)c1ccc(Cl)s1	2%	?	11µM*	-9%	17%	-3%
Cc1ccc(C(=O)NC(=S)Nc2cccnc2Cl)cc1	?	2.5µM*	12µM*	-1%	2.8µM*	/
CCCNC(=O)c1cc(Cl)c(NC(=O)C2=CSCCO2)cc1OC	17%	?	19µM*	-13%	?	/
Cc1cc(=O)n2[nH]c(N)c(N=Nc3ccccc3)c2n1	-6%	-2%	?	0%	2%	18%
COc1cccc(OC)c1C(=O)Nc1cccc(-c2cn3ccsc3n2)c1	/	/	24µM*	/	/	/
Nc1ccc(C(=O)Nc2ccc3nc(-c4ccncc4)[nH]c3c2)cc1	-2%	0%	17µM*	-3%	11%	?
O=C1c2ccccc2-c2nnc(-c3ccccc3)cc21	9%	1.3µM*	0.48µM*	-3%	0.56µM*	?
NS(=O)(=O)c1ccc(NC(=O)c2ccccc2Cl)cc1	-1%	-2%	-1%	1%	-1%	-2%
Cc1ccc(NC(=O)Nc2ccc3c(c2)CCC3)cc1	?	2µM*	?	-4%	2µM*	/
c1ccc(-c2nc(-c3cccc4ccccc34)c(Nc3ccc4ccccc4c3)o2)cc1	/	/	/	/	/	9%
CC(=Nc1ccccc1O)c1sc2ccccc2c1O	?	6%	9.5µM*	?	?	/
O=c1c(CCc2ccccc2)nc2cnc(N3CCNCC3)nc2n1Cc1ccc(F)cc1	/	/	/	/	/	-88%
Fc1ccc(OCc2nnc(-c3ccccc3Br)o2)c(Cl)c1	2.3µM*	?	9.5µM*	1%	2.5µM*	/
O=C(Nc1nc2ccc(Cl)cc2s1)c1cc(=O)c2ccccc2o1	/	/	?	/	/	14%
N#Cc1ccc(C(=O)NC2CCCCCCC2)cc1	?	1.8µM*	21µM*	0%	1.4µM*	/
COC(=O)N1CCC2(CCCN(c3ccc(-c4ccccc4)cc3)C2)CC1	/	/	/	/	/	29%
Cc1cccc(CNC(=O)CCCN2C(=O)COc3ccc(C)cc32)c1	/	/	-11%	/	/	-5%
CC1CCC2(CC1)NC(=O)N(CC(=O)Nc1ccc3c(c1)OCCO3)C2=O (centres undefined)	?	?	27µM*	-2%	3.5µM*	?
COc1ccccc1C1C(C(=O)c2cc3ccccc3o2)=C(O)C(=O)N1CCN1CCOCC1 (centres undefined)	-1%	-2%	13µM*	2%	16%	4%
COc1ccccc1-c1cnn2c(NCCc3ccccc3)cc(C)nc12	10%	15%	11µM*	5%	19%	/
O=C(CSc1ccccn1)Nc1ccc2c(c1)OCCO2	?	4µM*	8.5µM*	-2%	2.5µM*	/
Cc1cc2oc(C(=O)N(Cc3ccc(N(C)C)cc3)Cc3ccco3)c(C)c2cc1Cl	/	/	-2%	/	/	-1%
CC12CN3CC(C)(CN(C1)C3c1ccc(OCc3ccccc3)cc1)C2=O (centres undefined)	/	/	-3%	/	/	6%
Cc1ccc(/C=C2\OC(=O)c3ccccc32)cc1	?	-2%	1.1µM*	/	0%	?
COc1ccc(NC(=O)C2CCN(S(=O)(=O)c3c(C)noc3/C=C/c3cccs3)CC2)cc1Cl	/	/	0%	/	/	-4%
